# Source: PubChem BioAssay (several laboratories)
# Compounds with a hit are over-represented: about 27% of the library has one in this group of screens.
# EphB4 ephrin blk = antagonists of human EphB4-ephrin-B2 interaction; P54760; AID 720; EphB4 LBD / TNYL-RAW-Alexa532 peptide, fluorescence polarization; 97,000 compounds, 0.15% hits; inhibition, % at 7 µM;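 active = inhibition above the screen-wide mean inhibition plus 3 SD, cut at about 15% in these data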
# CYP2C9 inhib = human CYP2C9 inhibition; 96,000 compounds, 20% hits; AID 777; inhibition, % at 5 µM; CYP2C9 Supersomes, luciferin-H conversion, luminescence; P11712;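 active = blocking of liver enzyme CYP2C9 beyond about 50% at 5 µM, limit read from the data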
# CYP2C19 activ = activators of human cytochrome P450 2C19. P33261. recombinant CYP2C19, luciferin-H EGE luminescence; stronger effect = higher value; 0 = fully inhibited enzyme, 1 = untreated enzyme. activation factor at 5 µM. 96,000 tested, under 10 active. AID 1025;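 active = activation factor of at least 2 at 5 µM in the primary screen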
# CYP2C19 inh = human CYP2C19 inhibition; AID 778; 96,000 compounds, 21% hits; inhibition, % at 5 µM; P33261; CYP2C19 Supersomes, luciferin-H EGE luminescence, 30 min;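 active = CYP2C19 inhibition above a set limit at 5 µM in the primary screen, cut at about 50% in these data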
# CYP2C9 act = activators of human CYP2C9; recombinant CYP2C9, luciferin-H conversion, luminescence; stronger effect = higher value; factor 1 = untreated enzyme, 0 = blocked; P11712; activation factor at 5 µM; 96,000 compounds, 1.4% hits;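 active = activation factor of 2 or more for CYP2C9 at a 5 µM dose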
# A number is an active result; - = inactive; . = no result given.
SMILES,EphB4 ephrin blk,CYP2C9 inhib,CYP2C19 activ,CYP2C19 inh,CYP2C9 act
Cc1onc(-c2ccccc2Cl)c1C(=O)Nc1cc(=O)n(C)c(=O)n1C,-,.,.,.,.
O=C(c1cccs1)N(Cc1ccco1)Cc1cc2ccccc2[nH]c1=O,.,67,-,75,-
COc1ccc(CC(=O)Nc2cc(C)ccn2)cc1,-,-,-,85,-
CC1CN(CC(=O)N2CCc3[nH]c4ccccc4c3C2)CC(C)O1 (stereo not drawn),-,-,-,-,-
O=C(Cn1nnc(-c2cccc(C(F)(F)F)c2)n1)N1CCCCCC1,-,-,-,57,4.2
O=C(Cn1c(=O)oc2ccccc21)NC(=O)NCc1ccco1,-,-,-,65,-
CCOC(=O)c1cc(OC(=O)c2cccnc2)n(-c2ccccc2)n1,-,-,-,-,-
O=C1C2CC=CCC2C(=O)N1c1ccc(Cc2ccncc2)cc1 (stereo not drawn),-,85,-,68,-
COC(=O)c1ccc(CSc2nnnn2Cc2ccccc2)cc1,-,78,-,-,-
CCC(C)NC(=O)c1ccccc1NC(=O)c1ccc(CSc2ccc(C)cc2)cc1 (stereo not drawn),-,-,-,-,-
CCCNC(=S)NC1CC2CCC(C1)N2Cc1ccccc1 (stereo not drawn),-,-,-,-,-
Cc1occc1C(=O)NCc1cccs1,-,.,.,.,.
Cc1cc(C(=O)N2CCN(S(C)(=O)=O)CC2)sc1-c1ccccc1,.,-,-,-,-
COc1ccc(OC)c(S(=O)(=O)N2CCCc3ccccc32)c1,-,-,-,84,-
CCOC(=O)C(=O)/C(=C\N(C)C)c1onc(-c2c(F)cccc2Cl)c1C(=O)OC,-,57.8,-,-,-
CCOc1ccc(-c2noc(-c3cccnc3)n2)cc1OC,-,-,-,-,-
O=C(Nc1ccc2c(c1)OCO2)c1cnn2c1NC(c1ccco1)CC2C(F)(F)F (stereo not drawn),-,-,-,-,-
COc1ccc(C2=NOC(C(=O)NCc3cccs3)C2)cc1OC (stereo not drawn),-,-,-,-,-
CC1CCN(S(=O)(=O)c2cccc(-c3csc(-c4cccnc4)n3)c2)CC1,-,79.1,-,85.3,-
Cc1ccc(C2=NN(S(C)(=O)=O)C(c3cccs3)C2)cc1 (stereo not drawn),-,-,-,99,-
Cc1cc2cc(CNC(=O)NC3CCCCC3)ccc2[nH]1,-,-,-,76,-
Cn1c(=O)n(C)c2cc(S(=O)(=O)NCc3ccccc3)ccc21,.,-,-,-,-
Cc1cc2c(cc(C(=O)OCC(=O)NCc3cccs3)n2C(C)C)o1,-,64.8,-,50.0,-
Cc1ccccc1NC(=O)c1sc2nc[nH]c(=O)c2c1C,-,-,-,-,-
Cc1cc(C)cc(OCC(=O)Nc2ccc(F)cc2)c1,-,-,-,59,-
SMILES,EphB4 ephrin blk,CYP2C9 inhib,CYP2C19 activ,CYP2C19 inh,CYP2C9 act
Cc1ccnc(NC(=O)C23CC4CC(CC(C4)C2)C3)c1,-,-,-,94,-
COc1ccc(NC(=O)Cn2nc(C(F)(F)F)c3c2CCCC3)cc1OC,-,.,.,.,.
COc1ccccc1-n1cnnc1SCC(=O)c1cc(C)n(Cc2cccs2)c1C,-,88.8,-,97.8,-
CCOc1cc(C(=O)Nc2cccc3ncccc23)cc(OCC)c1OCC,-,-,-,-,-
O=C(C1CC1c1ccccc1)N1CCN(c2cccc(Cl)c2)CC1 (stereo not drawn),-,-,-,60,-
COc1ccc(CN(C(=O)c2ccco2)c2ccccc2)cc1,-,.,.,.,.
COc1ccc(CC(=O)O/N=C(\N)Cc2ccc(OC)c(OC)c2)cc1,-,-,-,-,-
Cc1nc2ccc(C(=O)N3CCN(c4ccccn4)CC3)cc2s1,-,-,-,-,-
COc1ccc(-n2c(COc3ccc4ccccc4c3)nnc2SCC(=O)NCc2ccco2)cc1,-,51.5,-,-,-
O=C(CSc1nnnn1Cc1ccccc1)N1CCN(c2ccccc2)CC1,-,-,-,-,-
Fc1cccc(Cl)c1CNCc1ccccc1Cl,-,-,-,85.5,-
COc1ccc(-c2c3c(=O)n(C)c(=O)n(C)c3cn2C2CCCCC2)cc1,-,77.0,-,70.5,-
